Measured values: PubChem BioAssay AID1159580 (chemical genetic matrix, 2015)
Hit rate of the full screen: of about 5,500 compounds, about 2,000 (36%) were called active. Inconclusive results (about 18%) are left out. Rule as the data show it: active = normalized growth mostly below about 0.91 (no sharp cut-off); inconclusive = no clear call, values can overlap the other calls; inactive = mostly above about 0.92. Some of the results follow.

Assay: chemical genetic growth profiling, strain panel (AID 1159580);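 also: tested at 20 µM; growth read once vehicle control cultures reached saturation at 30 °C; 1 = growth at the plate median or of vehicle wells; lower values mean less growth of the strain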
Settings: growth OD

Measured: normalized growth

CCCC(=O)Nc1ncnc2c1ncn2C1O[C@@H]2COP(=O)(O)O[C@H]2[C@H]1OC(=O)CCC (stereo not given in full)
inactive: S. cerevisiae deletion strains, locus YJR066W, strain TOR1, hits give low values 0.97 | S. cerevisiae deletion strains, locus YKL009W, strain mrt4, hits give low values 1.01 | S. cerevisiae deletion strains, locus YKL068W, hits give low values 1.03 | S. cerevisiae deletion strains, locus YKL085W, strain MDH1 (second series), hits give low values 1.01 | S. cerevisiae deletion strains, locus YKL085W, strain MDH1, hits give low values 1.01 | S. cerevisiae deletion strains, locus YKL160W, strain elf1, hits give low values 0.999 | S. cerevisiae deletion strains, locus YKL190W, strain CNB1, hits give low values 1.01 | S. cerevisiae deletion strains, locus YKR001C, strain vps1, hits give low values 1.04 | S. cerevisiae deletion strains, locus YKR026C, strain gcn3, hits give low values 0.979 | S. cerevisiae deletion strains, locus YKR091W, strain srl3, hits give low values 0.989 | S. cerevisiae deletion strains, locus YLL001W, strain dnm1, hits give low values 0.967 | S. cerevisiae deletion strains, locus YLL026W, hits give low values 0.985 | S. cerevisiae deletion strains, locus YLL041C, strain sdh2, hits give low values 0.98 | S. cerevisiae deletion strains, locus YLR027C, strain aat2, hits give low values 0.999 | S. cerevisiae deletion strains, locus YLR039C, strain RIC1, hits give low values 1.02 | S. cerevisiae deletion strains, locus YLR058C, strain SHM2, hits give low values 1.01 | S. cerevisiae deletion strains, locus YLR102C, strain apc9, hits give low values 1.01 | S. cerevisiae deletion strains, locus YLR113W, strain HOG1, hits give low values 1.01 | S. cerevisiae deletion strains, locus YLR221C, strain rsa3, hits give low values 0.945 | S. cerevisiae deletion strains, locus YLR258W, strain gsy2, hits give low values 0.965 | S. cerevisiae deletion strains, locus YLR262C, strain YPT6 (second series), hits give low values 0.984 | S. cerevisiae deletion strains, locus YLR262C, strain YPT6, hits give low values 1.04 | S. cerevisiae deletion strains, locus YLR268W, strain sec22, hits give low values 1.03 | S. cerevisiae deletion strains, locus YLR320W, strain mms22, hits give low values 0.949 | S. cerevisiae deletion strains, locus YLR330W, strain CHS5, hits give low values 1.01 | S. cerevisiae deletion strains, locus YLR342W, strain FKS1 (second series), hits give low values 1 | S. cerevisiae deletion strains, locus YLR342W, strain FKS1, hits give low values 0.992 | S. cerevisiae deletion strains, locus YLR357W, strain rsc2, hits give low values 1 | S. cerevisiae deletion strains, locus YLR370C, strain arc18, hits give low values 0.952 | S. cerevisiae deletion strains, locus YLR371W, strain rom2, hits give low values 1.02 | S. cerevisiae deletion strains, locus YLR384C, strain iki3, hits give low values 0.976 | S. cerevisiae deletion strains, locus YLR418C, strain cdc73, hits give low values 1.04 | S. cerevisiae deletion strains, locus YML016C, strain PPZ1, hits give low values 1.01 | S. cerevisiae deletion strains, locus YML032C, strain rad52, hits give low values 1.03 | S. cerevisiae deletion strains, locus YML120C, strain ndi1, hits give low values 0.962 | S. cerevisiae deletion strains, locus YML124C, strain tub3, hits give low values 1.01 | S. cerevisiae deletion strains, locus YMR058W, strain fet3, hits give low values 0.986 | S. cerevisiae deletion strains, locus YMR078C, strain ctf18, hits give low values 1.03 | S. cerevisiae deletion strains, locus YMR125W, strain sto1, hits give low values 0.971 | S. cerevisiae deletion strains, locus YMR129W, hits give low values 0.991 | S. cerevisiae deletion strains, locus YMR205C, strain PFK2, hits give low values 0.98 | S. cerevisiae deletion strains, locus YMR223W, strain ubp8, hits give low values 1.03 | S. cerevisiae deletion strains, locus YMR231W, strain pep5, hits give low values 0.988 | S. cerevisiae deletion strains, locus YMR263W, strain SAP30, hits give low values 1 | S. cerevisiae deletion strains, locus YMR307W, strain GAS1, hits give low values 0.995 | S. cerevisiae deletion strains, locus YNL067W, strain RPL9B, hits give low values 1 | S. cerevisiae deletion strains, locus YNL071W, strain lat1, hits give low values 0.987 | S. cerevisiae deletion strains, locus YNL128W, strain TEP1, hits give low values 1.02 | S. cerevisiae deletion strains, locus YNL153C, strain GIM3, hits give low values 1 | S. cerevisiae deletion strains, locus YNL183C, strain NPR1, hits give low values 0.969 | S. cerevisiae deletion strains, locus YNL209W, strain ssb2, hits give low values 0.982 | S. cerevisiae deletion strains, locus YNL233W, strain BNI4, hits give low values 0.999 | S. cerevisiae deletion strains, locus YNL248C, strain rpa49, hits give low values 1.02 | S. cerevisiae deletion strains, locus YNL250W, strain rad50, hits give low values 1.03 | S. cerevisiae deletion strains, locus YNL271C, strain bni1, hits give low values 1.02 | S. cerevisiae deletion strains, locus YNL298W, strain CLA4, hits give low values 1.02 | S. cerevisiae deletion strains, locus YNL307C, strain MCK1, hits give low values 1.03 | S. cerevisiae deletion strains, locus YNL322C, strain KRE1 (second series), hits give low values 0.975 | S. cerevisiae deletion strains, locus YNR049C, strain mso1, hits give low values 0.981 | S. cerevisiae deletion strains, locus YNR052C, strain pop2, hits give low values 1.02 | S. cerevisiae deletion strains, locus YOL006C, strain TOP1, hits give low values 1.03 | S. cerevisiae deletion strains, locus YOL012C, strain htz1 0.919 | S. cerevisiae deletion strains, locus YOL147C, strain pex11, hits give low values 1.02 | S. cerevisiae deletion strains, locus YOR001W, strain rrp6, hits give low values 1.02 | S. cerevisiae deletion strains, locus YOR061W, strain CKA2, hits give low values 1.02 | S. cerevisiae deletion strains, locus YOR069W, strain VPS5, hits give low values 1 | S. cerevisiae deletion strains, locus YOR070C, strain gyp1, hits give low values 0.988 | S. cerevisiae deletion strains, locus YOR080W, strain dia2, hits give low values 0.983 | S. cerevisiae deletion strains, locus YOR083W, strain WHI5, hits give low values 0.986 | S. cerevisiae deletion strains, locus YOR106W, strain vam3, hits give low values 0.982 | S. cerevisiae deletion strains, locus YOR136W, strain idh2, hits give low values 1.02 | S. cerevisiae deletion strains, locus YOR144C, strain elg1, hits give low values 1.02 | S. cerevisiae deletion strains, locus YOR184W, strain ser1, hits give low values 1.02 | S. cerevisiae deletion strains, locus YOR231W, strain MKK1, hits give low values 1.03 | S. cerevisiae deletion strains, locus YOR265W, strain rbl2, hits give low values 0.978 | S. cerevisiae deletion strains, locus YOR270C, strain vph1, hits give low values 0.983 | S. cerevisiae deletion strains, locus YOR290C, strain snf2, hits give low values 0.961 | S. cerevisiae deletion strains, locus YOR316C, strain cot1, hits give low values 1.02 | S. cerevisiae deletion strains, locus YPL051W, strain arl3, hits give low values 0.997 | S. cerevisiae deletion strains, locus YPL078C, strain atp4, hits give low values 0.99 | S. cerevisiae deletion strains, locus YPL106C, strain sse1, hits give low values 0.941 | S. cerevisiae deletion strains, locus YPL240C, strain hsp82, hits give low values 0.994 | S. cerevisiae deletion strains, locus YPL241C, strain CIN2, hits give low values 1.01 | S. cerevisiae deletion strains, locus YPL256C, strain CLN2, hits give low values 1.06 | S. cerevisiae deletion strains, locus YPR119W, strain clb2, hits give low values 1.02 | S. cerevisiae deletion strains, locus YPR141C, strain kar3, hits give low values 1.01 | S. cerevisiae deletion strains, locus YPR163C, strain tif3, hits give low values 1.03 | S. cerevisiae deletion strains, locus YPR167C, strain met16, hits give low values 1.01 | S. cerevisiae deletion strains, strain wtn01, hits give low values 1.02 | S. cerevisiae strains, strain wild type, hits give low values 1.01
